Measurements reported in PubChem BioAssay (NCI).
The panel holds about 79,000 compounds, 15% with a hit somewhere; the sample as a whole holds those more often. Active and inactive are the calls of the source. No stated cut-off is given here; in the data, active means growth inhibition above about 70%; inactive means the rest.

Assays:
[1] = NCI Yeast Anticancer Drug Screen. Data for the rad50 strain (AID 155);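 further: 0% = growth of vehicle-only cultures of the same strain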; details: S. cerevisiae rad50 strain growth inhibition, stronger effect = higher value
Method in brief: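 A DNA repair-deficient yeast mutant serves as the test organism; compound-induced growth inhibition is calculated against vehicle-treated cells.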

[2] = NCI Yeast Anticancer Drug Screen. Data for the mec2-1 strain (AID 157); details: S. cerevisiae mec2-1 strain, stronger effect = higher value
Method in brief: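 Readout is yeast growth inhibition, normalised to vehicle-treated controls, in the mec2-1 strain exposed to compound.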

[3] = NCI Yeast Anticancer Drug Screen. Data for the sgs1 mgt1 strain (AID 161);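 further: 0% = growth of cultures given vehicle only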; details: S. cerevisiae sgs1 mgt1 strain, stronger effect = higher value
Method in brief: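 Yeast cells carrying a defined DNA-repair defect were exposed to test compounds. Growth inhibition was measured relative to vehicle-treated controls.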

[4] = NCI Yeast Anticancer Drug Screen. Data for the cln2 rad14 strain (AID 165);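 further: 0% = growth equal to vehicle treated cultures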; details: S. cerevisiae cln2 rad14 strain, stronger effect = higher value
Method in brief: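 Relative to vehicle controls, growth inhibition of compound-treated cln2 rad14 yeast was recorded.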

[5] = NCI Yeast Anticancer Drug Screen. Data for the bub3 strain (AID 167); details: S. cerevisiae bub3 mutant strain, stronger effect = higher value
Method in brief: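 Inhibition values come from growth of compound-treated mutant yeast normalised to vehicle-treated controls.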

[6] = NCI Yeast Anticancer Drug Screen. Data for the mlh1 rad18 strain (AID 175); details: S. cerevisiae mlh1 rad18 strain growth inhibition, stronger effect = higher value
Method in brief: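 Test agents were incubated with a yeast strain of defined genotype (DNA damage repair defect). Inhibition of growth was derived by comparison with vehicle-exposed cultures.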

[7] = at 5.0 µM (retest, dose inferred, filed as 0.5)
[8] = at 50.0 µM (retest, dose inferred, filed as 5.0)

Measured: growth inhibition

COC(=O)c1cccc2c1C(=O)c1ccccc1-2
active: [4]; at 50.0 µM 71.2%
inactive: [1]; [7] -7% | [1]; [8] 37% | [1]; at 50.0 µM 22.7% | [2]; [7] -37% | [2]; [8] -14% | [2]; at 50.0 µM -9.6% | [3]; [7] -8% | [3]; [8] -11% | [3]; at 50.0 µM -5.9% | [4]; [7] -3% | [4]; [8] -19% | [5]; [7] -23% | [5]; [8] -54% | [5]; at 50.0 µM -10.7% | [6]; [7] -2% | [6]; [8] -6% | [6]; at 50.0 µM 1.55%

COc1cccc(/C=C2\CCC(CN(C)C)C2=O)c1 (stereo not drawn)
active: [1]; [8] 95% | [1]; at 50.0 µM 93.5% | [2]; [8] 99% | [2]; at 50.0 µM 93.8% | [3]; [8] 99% | [3]; at 50.0 µM 93.3% | [4]; [8] 98% | [4]; at 50.0 µM 91.6% | [5]; [8] 99% | [5]; at 50.0 µM 92.5% | [6]; [8] 99% | [6]; at 50.0 µM 91.7%
inactive: [1]; [7] 27% | [2]; [7] 21% | [3]; [7] 39% | [4]; [7] 28% | [5]; [7] 48% | [6]; [7] 35%

CCc1nc(N)nc(N)c1-c1ccc(NCCCN)c([N+](=O)[O-])c1
inactive: [1]; [7] -15% | [1]; [8] -17% | [1]; at 50.0 µM 69.7% | [2]; [7] 17% | [2]; [8] -2% | [2]; at 50.0 µM 44.8% | [3]; [7] -19% | [3]; [8] -36% | [3]; at 50.0 µM 69.2% | [4]; [7] -15% | [4]; [8] -5% | [4]; at 50.0 µM 69% | [5]; [7] -44% | [5]; [8] -18% | [5]; at 50.0 µM 6.45% | [6]; [7] -17% | [6]; [8] -36%
active: [6]; at 50.0 µM 82.5%

COc1ccc(S(=O)(=O)O)cc1-n1nc(C(=O)Nc2ccccc2)n[n+]1-c1cc(S(=O)(=O)[O-])ccc1OC
inactive: [1]; [7] 2% | [1]; [8] 9% | [1]; at 50.0 µM 19.1% | [2]; [7] 1% | [2]; [8] 3% | [2]; at 50.0 µM 39.8% | [3]; [7] 10% | [3]; [8] 4% | [3]; at 50.0 µM 22% | [4]; [7] 0% | [4]; [8] 2% | [4]; at 50.0 µM 0.4% | [5]; [7] -3% | [5]; [8] 2% | [5]; at 50.0 µM -10.6% | [6]; [7] 1% | [6]; [8] -61% | [6]; at 50.0 µM 63.9%

CCOc1ccc2c(c1)[n+]([O-])c(-c1ccc([N+](=O)[O-])cc1)c(N)[n+]2[O-]
active: [1]; [8] 82% | [1]; at 50.0 µM 95% | [2]; [8] 90% | [2]; at 50.0 µM 80.5% | [3]; [8] 96% | [3]; at 50.0 µM 96% | [4]; [8] 76% | [4]; at 50.0 µM 94.3% | [5]; [8] 94% | [5]; at 50.0 µM 96% | [6]; [8] 93% | [6]; at 50.0 µM 97.4%
inactive: [1]; [7] 22% | [2]; [7] 41% | [3]; [7] 38% | [4]; [7] 21% | [5]; [7] 65% | [6]; [7] 56%

O=C(OC1C2CCC2C2CC21)c1ccc([N+](=O)[O-])cc1[N+](=O)[O-] (stereo not drawn)
inactive: [1]; [7] 26% | [1]; at 50.0 µM 36% | [2]; [7] 14% | [2]; at 50.0 µM 37.5% | [3]; [7] 24% | [3]; at 50.0 µM 59.1% | [4]; [7] 6% | [4]; at 50.0 µM 39.5% | [5]; [7] -5% | [5]; at 50.0 µM 37.2% | [6]; [7] 25% | [6]; at 50.0 µM 62.9%
active: [1]; [8] 95% | [2]; [8] 99% | [3]; [8] 98% | [4]; [8] 99% | [5]; [8] 93% | [6]; [8] 98%
